In the supplement of paper PMC4723716:

Test system: Plasmodium falciparum NF54 gametocytes
Experiment: viability index relative to DMSO control (fraction); higher = less gametocyte killing
Conditions: 12.5 µM, incubation time: 72 h
Summary of the method: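 P. falciparum NF54 gametocytes of each stage (I–V), in serum-containing medium (0.50% gametocytemia, 1.25% hematocrit, 40 µl), were incubated with compound at 12.5 µM in 384-well plates for 72 hr at 37°C under low oxygen. Wells received 5 µl of 5 µM MitoTracker Red CMXRos for 20 min. Then 5 µl was moved into 40 µl of 500 nM dye in serum-free medium and imaged after 30 min (three fields). The viability index was the gametocyte particle count divided by the plate mean of DMSO wells.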

[1] = gametocyte stage: Stage I viability index
[2] = gametocyte stage: Stage II viability index
[3] = gametocyte stage: Stage III viability index
[4] = gametocyte stage: Stage IV viability index
[5] = gametocyte stage: Stage V viability index

SMILES	viability index [1]	viability index [2]	viability index [3]	viability index [4]	viability index [5]
CC1CCCCN1CCCNC(=O)c1ccc2c(c1)sc1nc(-c3ccc(F)cc3)cn12 (stereo not given)	0.113	0.443	1.05	1.2	1
COc1ccc(C=C2SC(=N)N(c3ccccc3OC)C2=O)cc1	0.642	0.916	0.942	0.769	0.923
CCOc1cc2c(cc1OCC)C(c1cc(Cl)c(O)c(OCC)c1)NCC2 (stereo not given)	0.0402	0.163	0.539	0.829	0.922
CCN(CC)CCCNc1ccnc2cc3ccccc3cc12	0.0594	0.485	0.972	0.946	1.1
Cc1ccc(C2CC(C(F)(F)F)n3nc(C(=O)N4CCN(C(c5ccccc5)c5ccccc5)CC4)cc3N2)cc1 (stereo not given)	0.576	0.645	0.944	0.804	0.922
CCN(CC)CCNc1ccnc2cc3ccccc3cc12	0.0323	0.0591	0.106	0.0475	0.039
C=CCc1c(C)nc2ccccc2c1O	0.92	0.671	0.798	0.793	1.05
CN(C)c1ccc(-c2nc3cc(N)ccc3[nH]2)cc1	0.0873	0.566	0.962	0.939	0.725
COc1ccccc1N1C(=N)SC(=Cc2ccc(OCc3ccccc3F)cc2)C1=O	0.669	0.654	0.661	0.563	0.403
O=C(Nc1cccc(C2=NCCN2)c1)Nc1cccc(C2=NCCN2)c1	0.565	0.718	0.773	0.908	0.818
CCOC(=O)C1=C(C)N=c2sc(=Cc3cc(Cl)ccc3O)c(=O)n2C1c1ccc(OC)cc1 (stereo not given)	0.0559	0.0966	0.137	0.171	0.416
O=C(CCc1ccccc1)c1ccccc1OCC(O)CN1CCCCC1 (stereo not given)	0.00787	0.0616	0.36	0.465	0.39
COc1ccc(-c2nonc2NC(=O)c2cccc(C)c2)cc1OC	0.62	0.55	0.571	0.769	0.571
CCOC(=O)c1cnc2c(CC)cccc2c1O	1.15	0.838	0.966	0.835	0.844
Cc1ccc(Nc2nc(-c3ccccn3)cs2)cc1	0.193	0.22	0.109	0.173	0.121
CCc1ccc(CNCC(O)c2ccccc2)cc1 (stereo not given)	0.042	0.177	0.649	0.703	0.506
COc1cccc(C=Cc2nc(=O)c3ccccc3o2)c1OC	0.751	0.717	0.809	0.948	0.967
O=[N+]([O-])c1ccc(C=NNc2nc3ccccc3[nH]2)cc1	0.0818	0.586	0.911	0.869	0.802
O=C(Nc1ccc(N2CCN(Cc3ccccc3)CC2)cc1)c1cccs1	0.941	0.866	0.795	0.875	1.15
O=C(NCc1ccco1)C1CCN(S(=O)(=O)c2ccc(Cl)cc2)CC1	0.568	0.802	1.03	0.942	1.23
CCCc1c(C)nc2ccccc2c1O	0.634	0.705	0.844	0.72	1.02
CC(C)=CCN1CCC(C(=O)Nc2ccc(-c3nc4ccccc4[nH]3)cc2)CC1	0.0674	0.525	0.921	0.912	0.967
COc1ccc(CCN2CCC(CN(C)Cc3cnn(-c4ccccc4)c3)CC2)cc1	0.203	0.496	0.508	0.498	0.418
Cc1ccc2c(C)nc(Nc3nc(C)cc(-c4ccccc4)n3)nc2c1	0.169	0.3	0.318	0.231	0.0519
Cc1sc(NC(=O)c2ccco2)c(C(c2cccnc2)N2CCC(Cc3ccccc3)CC2)c1C (stereo not given)	0.00962	0.0408	0.261	0.418	0.351
